These results are taken from PubChem BioAssay.

A short description of assay [1]: E. coli DRC41 culture turbidity changes, primary screen, E. coli filamentation inducer project, strain DRC41, OD650, 48 h (AID 1152).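 Also: E. coli MC1000 strain DRC41 lacking acrAB efflux pump and sulA.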 As to conditions: E. coli DRC41 (acrAB sulA), higher = more signal, called active from +8 up or from −8 down.
Assay [2] is described as follows: small-molecule binders of probe aLefty1, primary screen, biochemical, small-molecule microarray, 635/667 nm fluorescence (AID 1153).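 Also: score merges spot fluorescence with signal-to-noise ratio from the scanned slide images.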 To be noted: higher = more signal.
The nature of assay [3]: PSAC antagonists in infected red cells, primary screen, cell-based, P. falciparum Indochina, OD700, 1 h (AID 1154). As to conditions: P. falciparum Indochina infected RBC osmotic lysis, higher = more signal, called active from +8 up or from −8 down.
A short description of assay [4]: PSAC antagonists in infected red cells, primary screen, cell-based, P. falciparum Indochina, OD700, 2 h (AID 1155).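 Also: lysis reports solute entry through the parasite surface anion channel PSAC; channel blockers reduce lysis of infected cells.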 As to conditions: P. falciparum Indochina infected erythrocytes, osmotic lysis OD700; higher = more signal, called active from +8 up or from −8 down.
The nature of assay [5]: osmotic lysis modulators in infected erythrocytes, primary screen, PSAC antagonist project, cell-based, P. falciparum Indochina, OD700, 3 h (AID 1156). To be noted: higher = more signal, called active from +8 up or from −8 down.
The nature of assay [6]: PSAC antagonists in infected red cells, primary screen, cell-based, P. falciparum Indochina, OD700, 18 h (AID 1157). As to conditions: P. falciparum Indochina infected erythrocytes, osmotic lysis OD700, 18 h; higher = more signal, called active from +8 up or from −8 down.
Assay [7] is described as follows: modulators of S6 phosphorylation in cells, primary screen, cell-based, A549, cytoblot, luminescence, serum-stimulated (AID 1158).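 Also: serum-stimulated A549 lung adenocarcinoma cells; signal is phosphorylated S6 detected by cytoblot immunostaining with HRP secondary.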 To be noted: A549 phospho-S6 cytoblot, 5 h, higher = more signal.
For assay [8], the target named is NADPH oxidase 2 (Homo sapiens) (UniProt P04839). The assay is described as follows: NOX2-dependent H2O2 signal modulators, primary screen, NOX inhibitor project, cell-based, HEK293-NOX2, PMA-stimulated, Amplex Red fluorescence (AID 1159). Also: test concentration not given here. As to conditions: 45 min, higher = more signal, called active from +8 up or from −8 down.
For assay [9], the target named is NADPH oxidase 4 (Homo sapiens) (UniProt Q9NPH5). In words: NOX4-dependent H2O2 signal modulators, primary screen, NOX inhibitor project, cell-based, HEK293-NOX4, tetracycline-induced, Amplex Red fluorescence (AID 1160). As to conditions: 45 min, higher = more signal, called active from +8 up or from −8 down.
Assay [10] deals with NADPH oxidase 5 (Homo sapiens) (UniProt Q96PH1). In words: NOX5-dependent H2O2 signal modulators, primary screen, NOX inhibitor project, cell-based, HEK293-NOX5, Amplex Red fluorescence (AID 1161). To be noted: HEK293-NOX5, ionomycin, 45 min, higher = more signal.

Active and inactive are the calls of the source.

NADPH oxidase 5 (Homo sapiens), sequence (Q96PH1 whole entry, looked up): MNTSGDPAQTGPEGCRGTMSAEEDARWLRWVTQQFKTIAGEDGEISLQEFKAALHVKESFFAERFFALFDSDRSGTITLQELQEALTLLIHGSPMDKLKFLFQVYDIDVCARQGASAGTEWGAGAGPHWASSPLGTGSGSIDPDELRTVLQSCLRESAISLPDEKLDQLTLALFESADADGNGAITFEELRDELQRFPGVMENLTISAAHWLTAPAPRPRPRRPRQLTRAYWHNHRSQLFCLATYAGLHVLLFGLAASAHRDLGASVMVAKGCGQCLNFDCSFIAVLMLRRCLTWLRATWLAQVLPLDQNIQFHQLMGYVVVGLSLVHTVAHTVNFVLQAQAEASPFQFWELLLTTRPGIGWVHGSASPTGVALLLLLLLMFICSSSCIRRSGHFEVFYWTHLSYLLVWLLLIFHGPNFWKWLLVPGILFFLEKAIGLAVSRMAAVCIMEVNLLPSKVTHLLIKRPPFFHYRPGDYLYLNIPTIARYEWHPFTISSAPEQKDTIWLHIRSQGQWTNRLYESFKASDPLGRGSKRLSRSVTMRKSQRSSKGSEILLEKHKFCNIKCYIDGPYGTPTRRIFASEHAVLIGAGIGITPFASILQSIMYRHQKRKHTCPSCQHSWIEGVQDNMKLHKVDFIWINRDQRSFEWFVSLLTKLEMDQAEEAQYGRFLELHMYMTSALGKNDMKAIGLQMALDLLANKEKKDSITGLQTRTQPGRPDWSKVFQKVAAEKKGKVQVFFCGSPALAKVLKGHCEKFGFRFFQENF
NADPH oxidase 4 (Homo sapiens), sequence (Q9NPH5 whole entry, looked up): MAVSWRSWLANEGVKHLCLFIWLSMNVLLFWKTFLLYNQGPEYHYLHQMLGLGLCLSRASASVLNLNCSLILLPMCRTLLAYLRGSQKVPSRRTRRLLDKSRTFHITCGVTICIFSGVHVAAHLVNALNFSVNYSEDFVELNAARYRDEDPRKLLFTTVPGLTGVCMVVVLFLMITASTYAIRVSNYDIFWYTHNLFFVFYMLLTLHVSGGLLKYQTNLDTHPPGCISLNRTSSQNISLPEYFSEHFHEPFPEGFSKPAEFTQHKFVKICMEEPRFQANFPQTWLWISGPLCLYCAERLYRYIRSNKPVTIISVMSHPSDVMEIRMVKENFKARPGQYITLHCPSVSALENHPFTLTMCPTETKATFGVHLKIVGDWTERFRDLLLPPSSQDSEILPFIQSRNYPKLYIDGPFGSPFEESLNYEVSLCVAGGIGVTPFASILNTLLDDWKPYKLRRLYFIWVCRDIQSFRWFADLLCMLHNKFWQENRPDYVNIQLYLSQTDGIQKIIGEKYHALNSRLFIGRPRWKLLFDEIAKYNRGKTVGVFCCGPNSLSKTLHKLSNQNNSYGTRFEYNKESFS
NADPH oxidase 2 (Homo sapiens), sequence (P04839 whole entry, looked up): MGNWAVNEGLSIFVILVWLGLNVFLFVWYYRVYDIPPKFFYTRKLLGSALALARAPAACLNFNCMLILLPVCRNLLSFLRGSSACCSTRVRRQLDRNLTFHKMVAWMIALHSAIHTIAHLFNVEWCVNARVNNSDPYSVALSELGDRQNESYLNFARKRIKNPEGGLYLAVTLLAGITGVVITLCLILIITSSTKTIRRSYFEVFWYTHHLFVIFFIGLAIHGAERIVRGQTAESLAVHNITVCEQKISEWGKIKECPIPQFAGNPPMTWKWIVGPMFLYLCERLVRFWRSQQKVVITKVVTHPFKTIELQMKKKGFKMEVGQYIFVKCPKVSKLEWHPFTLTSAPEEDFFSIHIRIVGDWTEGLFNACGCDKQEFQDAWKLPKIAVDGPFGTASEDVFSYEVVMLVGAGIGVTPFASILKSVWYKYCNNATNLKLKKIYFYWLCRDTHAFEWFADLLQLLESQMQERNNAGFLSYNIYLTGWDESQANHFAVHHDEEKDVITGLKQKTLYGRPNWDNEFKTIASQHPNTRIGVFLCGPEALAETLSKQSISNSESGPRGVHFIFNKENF

For the compound `CO[C@H]1COC(=O)CC=C[C@H](C)[C@@H](OC)COC(=O)[C@H](Cc2ccccc2)NC(=O)CC=C[C@@H]1C`, the z-score in assay [1] is -0.76 (inactive); in assay [3], -0.235 (inactive); in assay [4], -0.912 (inactive); in assay [5], 0.959 (inactive); in assay [6], -2.2 (inactive); in assay [7], 0.659. Besides, the z-score in [8] is 0.93 (inactive); in [9], -1.49 (inactive); in [10], 0.404. Besides, the composite z-score in assay [2] is -0.183.
For `Cc1ccc(S[C@]2(C(=O)NC(C)C)CC(=O)N(C3Cc4ccccc4C3)[C@@H]2c2ccc(CO)cc2)cc1`, the z-score in assay [1] is -0.415 (inactive); in assay [3] it was 2.26 (inactive); in [4] it was -0.862 (inactive); in assay [5], 1.04 (inactive); in assay [6], -1.88 (inactive); in assay [7], 1.95. The results for the z-score in assay [8], in [9] and in [10] were 0.0257 (inactive), -0.029 (inactive) and -0.927, respectively. In assay [2], this compound had a composite z-score of -0.357.
Regarding `Cc1ccc(S[C@]2(C(=O)NC3CC3)CC(=O)N(Cc3cc(C(F)(F)F)cc(C(F)(F)F)c3)[C@@H]2c2ccc(CO)cc2)cc1`, the z-score was 0.537 (inactive) in [1]; 1.21 (inactive) in assay [3]; -0.861 (inactive) in [4]; 1.08 (inactive) in [5]; -1.95 (inactive) in assay [6]; 0.95 in assay [7]. Further, the z-score in assay [8] was 0.249 (inactive); in assay [9] it was -0.00878 (inactive); in [10], 1.78. The compound also showed a composite z-score in assay [2] of -0.0186.
Take `CC(C)NC(=O)[C@@]1(Cc2ccccc2I)c2ccccc2C(=O)N(C2CCCCC2)[C@H]1c1ccc(CO)cc1`: the z-score is 0.151 (inactive) in assay [1]; 7.99 (inactive) in assay [3]; 1.13 (inactive) in assay [4]; 3.67 (inactive) in assay [5]; 1.28 (inactive) in assay [6]; 0.274 in [7]. Also, the z-score is 0.988 (inactive) in assay [8], -1.77 (inactive) in assay [9] and -1.42 in [10]. For the same compound, in assay [2], the composite z-score worked out at 0.149.
With `COC(=O)[C@@]1(Cc2ccccc2)[C@H]2c3cc(C(=O)N4CCCC4)n(CCN4CNCC4=O)c3C[C@H]2CN1C(=O)c1ccccc1`, the z-score in assay [1] is -1.1 (inactive); in assay [3], -0.469 (inactive); in assay [4], -1.05 (inactive); in [5], 0.423 (inactive); in [6] it was -1.63 (inactive); in assay [7], 0.212. Also, the z-score is 0.122 (inactive) in [8], 1.61 (inactive) in [9] and 0.595 in [10]. For the same compound, in assay [2], the composite z-score stood at 0.0176.
Regarding `CO[C@H]1O[C@H](CO)[C@@H](OC(=O)CCc2ccccc2)[C@@H]2OC(=O)[C@H](Cc3cccc(Br)c3)C/C=C/C[C@@H](Cc3cccc(Br)c3)C(=O)O[C@@H]12`, the z-score in assay [1] is 3.1 (inactive); in assay [3] it was 1.18 (inactive); in [4] it was -0.807 (inactive); in [5], -0.856 (inactive); in assay [6], -1.19 (inactive); in [7], 2.26. Also, the z-score in assay [8] is 2.16 (inactive); in assay [9] it was 1.57 (inactive); in [10], 1.28. This compound also displayed a composite z-score in assay [2] of -0.139.
With `CC(=O)NCCCC[C@@H]1NC(=O)[C@@H]2C[C@H](C(=O)NCc3ccc(F)cc3)[C@H](c3cccc(OCCO)c3)N2C1=O`, the z-score in [1] was 0.197 (inactive); in assay [3], 5.48 (inactive); in assay [4], 0.503 (inactive); in assay [5], -4.35 (inactive); in [6] it was 0.374 (inactive); in assay [7], -0.206. Besides, the z-score in [8] was 1.87 (inactive); in assay [9], 1.42 (inactive); in assay [10] it was 1.1. The compound further returned a composite z-score in assay [2] of 0.0259.
As to `COc1cccc([C@@H]2[C@@H](C)CC[C@H]3C(=O)N(C)[C@@H](C(C)C)C(=O)N23)c1`, the z-score in assay [1] was 1.1 (inactive); in [3], -0.147 (inactive); in assay [4], 0.651 (inactive); in [5], -0.355 (inactive); in [6] it was -0.0201 (inactive); in assay [7], 0.423. In addition, the figures for the z-score in [8], in assay [9] and in [10] were 0.226 (inactive), 0.0929 (inactive) and 0.265, respectively. In assay [2], this compound displayed a composite z-score of -0.193.
Regarding `O=C1c2ccccc2[C@](Cc2ccccc2I)(C(=O)NCC(F)(F)F)[C@H](c2ccc(CO)cc2)N1Cc1ccccc1C(F)(F)F`, the z-score in [1] is 1.37 (inactive); in assay [3] it was 2.78 (inactive); in [4] it was 0.55 (inactive); in [5] it was 0.564 (inactive); in assay [6], 0.449 (inactive); in [7] it was 0.179. Moreover, the z-score is 1.27 (inactive) in [8], 0.605 (inactive) in assay [9] and 2.32 in [10]. This compound displayed a composite z-score in assay [2] of -0.597.
For `Cc1ccc(S[C@]2(C(=O)NC(C)C)CC(=O)N(Cc3cc(C(F)(F)F)cc(C(F)(F)F)c3)[C@@H]2c2ccc(CO)cc2I)cc1`, the z-score in [1] was 0.191 (inactive); in [3], 3.22 (inactive); in assay [4] it was 0.504 (inactive); in assay [5], -0.365 (inactive); in assay [6] it was 0.132 (inactive); in assay [7], -0.398. For the same compound, the values for the z-score in assay [8], in assay [9] and in assay [10] were 1.57 (inactive), -1.07 (inactive) and 2.23, respectively. Moreover, the composite z-score in assay [2] is -0.136.
Turning to `CCOC(=O)C1=C[C@@H](c2ccccc2)N(S(=O)(=O)c2ccc(C)cc2)[C@H]1c1ccc(F)cc1`, the z-score in assay [1] was -1.15 (inactive); in assay [3] it was 1.66 (inactive); in assay [4] it was 1.42 (inactive); in [5], -0.101 (inactive); in assay [6], 1 (inactive); in assay [7], -0.217. Also, the results for the z-score in assay [8], in assay [9] and in [10] were 0.108 (inactive), 0.814 (inactive) and -0.291, respectively. Moreover, the composite z-score in assay [2] worked out at 0.275.
